Activity calls are given as the source filed them. How the source made its calls: active means hit-call score of the fitted dose curve at least 0.9, where 1 is the maximum; inactive means score below 0.9.
Columns and labels:
[1] = read-out: C-C motif chemokine 2 (Homo sapiens) (UniProt P13500); experiment: BSK_KF3CT_MCP1: BioMAP Diversity Plus: KF3CT Assay for Monocyte Chemoattractant Protein 1 (MCP1/CCL2) Biomarker Activity (AID 2283073); settings: primary human keratinocytes with fibroblasts; actives raise or lower the signal
How it was run: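 Biomarker MCP-1 is measured by ELISA in primary human keratinocytes co-cultured with foreskin fibroblasts, 24 h after chemical treatment; DMSO serves as the negative control and activity baseline.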

[2] = read-out: Matrix Metallopeptidase 9 (MMP9), MMP9 (gene 4318); experiment: BSK_KF3CT_MMP9: BioMAP Diversity Plus: KF3CT Assay for Matrix Metallopeptidase 9 (MMP9) Biomarker Activity (AID 2283074); settings: primary human keratinocytes with fibroblasts; actives raise or lower the signal;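 on AC50: MMP9 protein level quantified by ELISA in the co-culture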
How it was run: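 MMP-9 quantified by ELISA after 24 h chemical treatment of primary human skin keratinocyte/fibroblast co-cultures; gain or loss fitted against DMSO, with parallel SRB staining (0.1% SRB, 560 nm) for overt cytotoxicity.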

[3] = read-out: urokinase plasminogen activator (uPA), PLAU (gene 5328); experiment: BSK_KF3CT_uPA: BioMAP Diversity Plus: KF3CT Assay for urokinase plasminogen activator (uPA) Biomarker Activity (AID 2283075); settings: primary human keratinocytes with fibroblasts; actives raise or lower the signal
How it was run: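 ELISA read-out of uPA 24 h after dosing human skin keratinocytes co-cultured with foreskin fibroblasts. Signal change fitted both ways relative to DMSO; sulforhodamine B on parallel cultures marks overt cytotoxicity.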

CD40, CD40 (gene 958) = experiment: BSK_LPS_CD40: BioMAP Diversity Plus: LPS Assay for CD40 Biomarker Activity (AID 2283076); settings: primary human HUVEC with PBMC; actives raise or lower the signal
How it was run: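 Using a multiplexed primary human co-culture (umbilical vein endothelium plus PBMC), CD40 was read by ELISA 24 h after dosing, with cytotoxicity tracked by sulforhodamine B staining of parallel cultures and activity fitted bidirectionally versus DMSO.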

[4] = read-out: E-selectin (Homo sapiens) (UniProt P16581); experiment: BSK_LPS_Eselectin: BioMAP Diversity Plus: LPS Assay for Eselectin Biomarker Activity (AID 2283077); settings: primary human HUVEC with PBMC; actives raise or lower the signal
How it was run: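 Dose chemical onto LPS-driven HUVEC/PBMC co-culture; after 24 h, run ELISA for E-selectin; fit up- and down-going responses relative to DMSO control.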

[5] = read-out: Interleukin-8 (IL8), CXCL8 (gene 3576); experiment: BSK_LPS_IL8: BioMAP Diversity Plus: LPS Assay for Interleukin-8 (IL8) Biomarker Activity (AID 2283078); settings: primary human HUVEC with PBMC; actives raise or lower the signal
How it was run: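 In this LPS system, chemical-treated human umbilical vein endothelium/PBMC co-cultures were harvested at 24 h for IL-8 ELISA.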

[6] = BSK_LPS_SRB: Viability Assessment in the BioMAP Diversity Plus: LPS Assay (AID 2283079); settings: primary human HUVEC with PBMC;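 further: total protein by sulforhodamine B absorbance as a cytotoxicity measure; measured one day after compound addition; fitted in both directions against DMSO so loss or gain of signal counts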
How it was run: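 Cytotoxicity endpoint in human endothelial–PBMC co-culture: 24 h exposure, then SRB (0.1%) staining, 560 nm read.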

[7] = read-out: Interleukin-1 alpha (IL1a), IL1A (gene 3552); experiment: BSK_LPS_IL1a: BioMAP Diversity Plus: LPS Assay for Interleukin-1 alpha (IL1a) Biomarker Activity (AID 2283080); settings: primary human HUVEC with PBMC; actives raise or lower the signal
How it was run: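 Primary human HUVEC and PBMC co-culture stimulated with LPS is dosed and harvested at 24 h. Both increases and decreases in ELISA-measured IL-1a are scored relative to DMSO.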

[8] = read-out: Monocyte Chemoattractant Protein-1 (MCP1), CCL2 (gene 6347); experiment: BSK_LPS_MCP1: BioMAP Diversity Plus: LPS Assay for Monocyte Chemoattractant Protein-1 (MCP1) Biomarker Activity (AID 2283081); settings: primary human HUVEC with PBMC; actives raise or lower the signal;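 on AC50: secreted MCP-1 protein quantified by ELISA in culture supernatant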
How it was run: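 Values derive from bidirectional fitting against DMSO of ELISA-measured MCP-1 in a human primary endothelial and mononuclear cell co-culture, 24 h after chemical addition under LPS activation.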

[9] = BSK_LPS_PGE2: BioMAP Diversity Plus: LPS Assay for Prostaglandin E2 (PGE2) Biomarker Activity (AID 2283082); settings: primary human HUVEC with PBMC; actives raise or lower the signal;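 on AC50: secreted prostaglandin E2 measured by ELISA in LPS-stimulated co-culture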
How it was run: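 ELISA read-out of PGE2 from human umbilical vein endothelial cells co-cultured with peripheral blood mononuclear cells under LPS, 24 h post-dose. Gain or loss of signal scored relative to DMSO baseline.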

Measured: AC50

Sequence of E-selectin (Homo sapiens) (P16581 whole entry, looked up): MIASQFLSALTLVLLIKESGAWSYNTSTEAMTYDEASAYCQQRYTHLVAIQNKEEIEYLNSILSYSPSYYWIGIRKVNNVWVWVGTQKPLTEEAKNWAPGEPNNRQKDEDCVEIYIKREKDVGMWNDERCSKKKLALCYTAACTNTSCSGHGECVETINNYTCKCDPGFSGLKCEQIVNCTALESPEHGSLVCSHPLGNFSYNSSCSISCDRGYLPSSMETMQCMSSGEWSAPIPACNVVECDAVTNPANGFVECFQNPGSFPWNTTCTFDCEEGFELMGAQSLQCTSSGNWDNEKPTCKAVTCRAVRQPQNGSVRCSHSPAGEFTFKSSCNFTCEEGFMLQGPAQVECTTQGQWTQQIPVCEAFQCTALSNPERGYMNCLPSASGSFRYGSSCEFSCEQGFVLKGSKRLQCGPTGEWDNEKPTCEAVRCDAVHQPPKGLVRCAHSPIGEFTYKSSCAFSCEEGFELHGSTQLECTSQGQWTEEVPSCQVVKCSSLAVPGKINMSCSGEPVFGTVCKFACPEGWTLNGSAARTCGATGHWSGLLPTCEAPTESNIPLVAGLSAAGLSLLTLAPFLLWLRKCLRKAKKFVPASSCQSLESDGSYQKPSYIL

O=c1ccc2ccccc2o1
inactive: all assays above

Clc1cc(Cl)c2c(c1)N=C1CCCCCN1C2
inactive: all assays above

CCN(CC)C(=O)c1cc(S(=O)(=O)Cc2ccccc2)c(N2CCC(c3ccccc3)CC2)cc1N(CC)CCN(C)C
inactive: [1] | [3] | [9]
active: [2] 24 µM | CD40, CD40 (gene 958) 8.94 µM | [4] 27.6 µM | [5] 18.7 µM | [6] 10.5 µM | [7] 8.53 µM | [8] 19.5 µM

CCCCCCCCCCCO
inactive: all assays above

c1ccc2ccccc2c1
inactive: all assays above

Cc1c2ccccc2c(C)c2c1ccc1ccccc12
active: CD40, CD40 (gene 958) 15.3 µM | [6] 24.8 µM | [7] 26.8 µM | [8] 25.3 µM
inactive: all other assays above

Cc1cccc2ccccc12
inactive: all assays above

Cc1cn([C@H]2C[C@H](N=[N+]=[N-])[C@@H](CO)O2)c(=O)[nH]c1=O
inactive: all assays above

CCOC(=O)O[C@H](C)OC(=O)c1ccc2c(c1)cc(C(=O)NC1CCN(C(C)C)CC1)n2Cc1cc(-c2ccc(Cl)s2)on1
active: [1] 5.86 µM | [2] 8.39 µM | [3] 8.14 µM | CD40, CD40 (gene 958) 6.74 µM | [4] 10.4 µM | [5] 6.76 µM | [6] 5.61 µM | [7] 6.55 µM | [8] 8.72 µM | [9] 7.65 µM

NCc1cccc(C2CCN(C(=O)c3ccc(C#Cc4ccccc4F)o3)CC2)c1
active: [1] 20 µM | [2] 11.3 µM | [3] 11.1 µM | CD40, CD40 (gene 958) 8.42 µM | [4] 35.6 µM | [5] 25.8 µM | [6] 15.3 µM | [7] 17.1 µM | [8] 16.1 µM
inactive: [9]

O=C1O[C@H]([C@@H](O)CO)C(O)=C1O
inactive: all assays above

O=CCCCC=O
active: [1] 32 µM | [2] 24.9 µM | [3] 32 µM | [7] 32.9 µM
inactive: all other assays above

C[C@]12CC[C@@H]3c4ccc(O)cc4CC[C@H]3[C@@H]1CCC2=O
active: [4] 0.122 µM
inactive: all other assays above

COc1cccc([C@H](O)C2CCN(CCc3ccc(F)cc3)CC2)c1OC
inactive: all assays above

CCCCOC(=O)CC(CC(=O)OCCCC)(OC(C)=O)C(=O)OCCCC
inactive: all assays above

CC1=CC(=O)/C(=C(/C)O)C(=O)O1
active: [1] 0.396 µM | [7] 20 µM
inactive: all other assays above

Oc1ccc2ccccc2c1
active: CD40, CD40 (gene 958) 22.1 µM | [4] 16.1 µM | [9] 13.2 µM
inactive: all other assays above

O=C1CCC(C2CCCCC2)CC1
active: [1] 29.6 µM | [2] 31.8 µM
inactive: all other assays above

CCN(Cc1cccc(S(=O)(=O)O)c1)c1ccc(C(=C2C=CC(=[N+](CC)Cc3cccc(S(=O)(=O)O)c3)C=C2)c2ccccc2S(=O)(=O)[O-])cc1
inactive: all assays above

CN(C)c1ccc(C(=C2C=CC(=[N+](C)C)C=C2)c2ccc(N(C)C)cc2)cc1
active: [1] 3.97 µM | [2] 1.33 µM | [3] 2.85 µM | CD40, CD40 (gene 958) 0.438 µM | [4] 0.355 µM | [5] 1.26 µM | [6] 7.67 µM | [7] 0.147 µM | [8] 0.269 µM | [9] 1.13 µM

CO[C@H]1/C=C/O[C@@]2(C)Oc3c(C)c(O)c4c(O)c(c(/C=N/N5CCN(C)CC5)c(O)c4c3C2=O)NC(=O)/C(C)=C\C=C\[C@H](C)[C@H](O)[C@@H](C)[C@@H](O)[C@@H](C)[C@H](OC(C)=O)[C@@H]1C
inactive: all assays above

CC[C@@H]1C[C@H](N(Cc2cc(C(F)(F)F)cc(C(F)(F)F)c2)C(C)=O)c2cc(C(F)(F)F)ccc2N1C(=O)OC(C)C
inactive: all assays above

CCCOC(=O)c1cc(O)c(O)c(O)c1
active: [3] 3.97 µM | [9] 4.97 µM
inactive: all other assays above

CCCCCCCCCCCC[N+](C)(C)C
active: [1] 29.7 µM | [2] 30.7 µM | [3] 34 µM | CD40, CD40 (gene 958) 16.9 µM | [4] 20.3 µM | [5] 20 µM | [6] 25.7 µM | [7] 16.6 µM | [8] 25.5 µM
inactive: [9]

O=C(O)c1ccccc1C(=O)OCc1ccccc1
inactive: all assays above

O=c1c(-c2ccc(O)cc2)coc2cc(O)cc(O)c12
active: [2] 20 µM | CD40, CD40 (gene 958) 14.3 µM | [4] 31.7 µM | [5] 20 µM | [6] 12 µM | [7] 16 µM | [8] 17.9 µM | [9] 10 µM
inactive: [1] | [3]

COc1cc(C(=O)NC2CCN(C)CC2)ccc1Nc1ncc2c(n1)N(C1CCCC1)CC(F)(F)C(=O)N2C
active: [1] 5.37 µM | [2] 18.6 µM | [3] 27.1 µM | CD40, CD40 (gene 958) 10.1 µM | [4] 22.6 µM | [5] 18.6 µM | [6] 8.37 µM | [7] 6.03 µM | [8] 11.7 µM | [9] 5.48 µM

O=C1c2ccccc2C(=O)N1CCc1noc(-c2ccc(CN3CCCCCC3)s2)n1
inactive: all assays above

O=C(O)Cc1cc(I)c(Oc2ccc(O)c(I)c2)c(I)c1
active: [2] 20 µM
inactive: all other assays above

COc1ccc2cc(S(=O)(=O)N[C@H](CC(=O)N[C@H](Cc3ccc(CN4[C@H](C)CCC[C@@H]4C)cc3)C(=O)N(C)C(C)C)c3ccc4c(c3)OCO4)ccc2c1
active: [2] 32.8 µM | CD40, CD40 (gene 958) 11.6 µM | [4] 31.3 µM | [5] 5.7 µM | [6] 15.5 µM | [7] 14.5 µM | [8] 23.1 µM | [9] 31.1 µM
inactive: [1] | [3]

NC(=O)c1nc(-c2cccc(-c3cc(F)ccc3OCC(F)(F)C(F)(F)F)c2)n[nH]1
active: [1] 34 µM | [2] 39.7 µM | [3] 43.1 µM | CD40, CD40 (gene 958) 22.6 µM | [4] 37.7 µM | [5] 33.7 µM | [6] 31.6 µM | [7] 41.4 µM | [8] 33.6 µM | [9] 38.2 µM

c1ccc2n[nH]nc2c1
inactive: all assays above

C[C@]12CC[C@@H]3c4ccc(O)cc4CC[C@H]3[C@@H]1CC[C@H]2O
active: [6] 9.95 µM | [8] 14.1 µM
inactive: all other assays above

CC(=O)N1CCN(c2ccc(OC[C@H]3CO[C@](Cn4ccnc4)(c4ccc(Cl)cc4Cl)O3)cc2)CC1
active: [2] 29.8 µM | [3] 30.8 µM | CD40, CD40 (gene 958) 11.8 µM | [4] 32.2 µM | [5] 29.9 µM | [6] 20 µM | [7] 35.6 µM | [8] 31 µM
inactive: [1] | [9]

CCCCCCCCOc1ccc(C(=O)c2ccccc2)c(O)c1
active: CD40, CD40 (gene 958) 25.3 µM
inactive: all other assays above

OC12N=C(c3ccccc3)SC1Cc1cc(Cl)ccc12 (stereo not given)
active: CD40, CD40 (gene 958) 16.8 µM | [7] 25.3 µM
inactive: all other assays above

Oc1ccccc1
inactive: all assays above

Cc1cc2c(cc1C(F)(F)F)N(C(=O)Nc1ccc(Oc3cccnc3C)nc1)CC2
active: [2] 29.8 µM | [3] 29.2 µM | CD40, CD40 (gene 958) 12.1 µM | [5] 2.7 µM | [7] 3.65 µM
inactive: all other assays above
